Source: PubChem
The full list was thinned out, with hits kept by preference.
Bm FixLJ act: B. multivorans fixK reporter activation | hit rate 0.3% among 29,000 | B. multivorans fixK-promoter GFP reporter, 18 h; hits give high values | AID 1918990 | z-score (concentration not given with the values);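 active = replicate mean overnight rise in green fluorescent reporter signal, 3 or more SD over negative controls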
A number is an active result; i = inactive.

SMILES	Bm FixLJ act
Cn1ccnc1C(=O)C1CCCN(C(=O)NCC2CCCCC2)C1 (stereo not drawn)	i
Cc1cccc(NC(=O)CCS(=O)(=O)c2cc(Br)cc3c2N(C(=O)C2CC2)CC3)c1C	i
O=C(CC1C(=O)N(c2ccccc2)C(=O)N1CCC1=CCCCC1)Nc1ccc(F)cc1 (stereo not drawn)	i
O=C(Cn1ncc2c3ccccc3n(Cc3ccc(Cl)cc3)c2c1=O)NCc1cccs1	8.2
Cc1nc(SCc2cccc(Cl)c2)nc2c1CCCC2	3
Cc1ncc(C(=O)N2CCC3(CCCN(C)C3=O)C2)c(=O)[nH]1 (stereo not drawn)	i
Cc1ccc(Cl)cc1C(=O)NC1(C(N)=O)CCCCCC1	i
COc1cc(OC)c(NC2=C(c3ccc(C(F)(F)F)cc3)C(=O)c3ccccc32)cc1Cl	i
Nc1c(C(=O)Nc2ccc(F)c(F)c2)sc2nc(-c3ccncc3)ccc12	i
COc1ccc(NC(=O)CC2C(=O)N(c3ccccc3)C(=O)N2CCC2=CCCCC2)cc1 (stereo not drawn)	i
Cc1ccccc1Cn1c2ccccc2c2cnn(CC(=O)N3CCC(C)CC3)c(=O)c21	i
CC(C1CCN(c2cccc(C(=O)O)n2)CC1)N1CCOCC1 (stereo not drawn)	i
Cc1nc(CCNC(=O)C2(C)CCCO2)nc2c1CCCC2 (stereo not drawn)	i
CCC(=O)N1CCc2cc(Br)cc(S(=O)(=O)CCC(=O)Nc3cccc(C)c3C)c21	3.42
Cc1cc(/C=C/c2ccc3cc(N(C)C)ccc3[n+]2C)c(C)n1-c1ccccc1	4.03
Cc1nn(C(C)C)c(C)c1S(=O)(=O)NCc1csc(-c2cnccn2)n1	i
CCN(C(=O)c1coc(CN2CCN(c3ccccc3F)CC2)n1)C(C)C	i
COCCn1c(CO)nnc1C1CC(NC(=O)c2ccccc2C)C1 (stereo not drawn)	i
Cc1nnnn1-c1cccc(NC(=O)c2ccc(-c3cnco3)cc2)c1	i
CCN(CC)CCNC(=O)Cn1ncc2c3ccccc3n(Cc3ccc(Cl)cc3)c2c1=O	3.5
O=C(NCCC1COc2ccccc2O1)c1cncc(=O)[nH]1 (stereo not drawn)	i
O=C(Cn1ncc2c3ccccc3n(Cc3ccccc3)c2c1=O)NCc1cccs1	i
Cc1ccccc1C(=O)N1CCC[C@]2(C1)CN(c1ncc(F)cn1)CCC2O (stereo partly drawn)	i
CCC1C(NC(=O)c2ccc(-n3cnnc3)cc2)C2CCOC12 (stereo not drawn)	i
O=C(Cn1ncc2c3ccccc3n(Cc3cccc(Cl)c3)c2c1=O)N1CCCCCC1	8.65
SMILES	Bm FixLJ act
O=C(Cn1ncc2c3ccccc3n(Cc3ccccc3)c2c1=O)N1CCCCCC1	i
Cc1cc(C)c(Cn2c3ccccc3c3cnn(CC(=O)NC4CCCCCC4)c(=O)c32)c(C)c1	i
CCN(C)CC(C)CNC(=O)N(C)CCc1nc2c(C)cccc2[nH]1 (stereo not drawn)	i
O=C(Nc1cccc2cccnc12)c1ccccc1[N+](=O)[O-]	i
COc1ccccc1CNC(=O)CCc1c(C)c2ccc(OC)c(C)c2oc1=O	i
CN(Cc1ccccc1)C(=O)CSc1c2c(nc3ccc(Cl)cc13)CCCC2	i
Cn1nc(C(=O)N2CCC(c3nc(N)n[nH]3)CC2)cc1-c1ccccc1	i
Nc1c(C(=O)Nc2ccc(Cl)cc2F)sc2nc(-c3cccs3)ccc12	8.67
NS(=O)(=O)c1ccc(CNC(=O)c2c[nH]c3c(F)cccc3c2=O)cc1	i
CCOC(=O)C1=C(C)NC(C)=C(C(=O)OC)C1c1cccc([N+](=O)[O-])c1 (stereo not drawn)	i
Cc1nc(C)c(C(=O)NCC2CCS(=O)(=O)CC2)s1	i
O=C(Cn1ncc2c3ccccc3n(Cc3cccc(Cl)c3)c2c1=O)N1CCCCC1	i
COc1ccccc1CCNC(=O)CCc1c(C)c2cc3c(C)c(C)oc3cc2oc1=O	i
Cc1cc(C)c(Cn2c3ccccc3c3cnn(CC(=O)NCc4cccs4)c(=O)c32)c(C)c1	i
CCC1CN(C(=O)c2csc(-n3nc(C)cc3C(F)(F)F)n2)CC[C@@]1(C)O (stereo partly drawn)	i
COc1ccc(CNC(=O)Cn2ncc3c4ccccc4n(Cc4cccc(Cl)c4)c3c2=O)cc1	24.3
C#CCOc1ccc(C2C(C(=O)OC)=C(C)NC3=C2C(=O)c2ccccc23)cc1OCC (stereo not drawn)	3.72
Cc1nnc2n1CCN(C(=O)CCc1nc(-c3ccccc3)no1)CC2	i
COc1ccc(C2=C(Nc3ccc(Br)c(C)c3)c3ccccc3C2=O)cc1	3.1
Cc1ccc(C)c(Cn2c3ccccc3c3cnn(CC(=O)NCCC4=CCCCC4)c(=O)c32)c1	i
CC(CCc1ccccc1)NC(=O)Cn1ncc2c3ccccc3n(Cc3ccccc3)c2c1=O (stereo not drawn)	i
CCCN1C(=O)C2CCC1CN(C(=O)Nc1cccc(Cl)c1)C2 (stereo not drawn)	i
COc1ccc(OC)c(Nc2nc3ccccc3nc2-n2nc(C)cc2C)c1	i
Cc1ccccc1NC(=O)CCS(=O)(=O)c1cc(Br)cc2c1N(C(=O)C1CC1)CC2	i
COc1ccc(C2CN(c3ccnc(C)n3)CC2NC(C)=O)cc1 (stereo not drawn)	i
SMILES	Bm FixLJ act
Cc1cc(C)cc(NC2=C(c3ccccc3)C(=O)c3ccccc32)c1	4
O=C(Cn1ncc2c3ccccc3n(Cc3ccc(F)cc3)c2c1=O)NCc1cccs1	i
O=C(Cn1ncc2c3ccccc3n(Cc3ccc(F)cc3)c2c1=O)NCCC1=CCCCC1	i
c1n[nH]c(N2CCN(CC3CCCN4CCCC[C@@H]34)CC2)n1 (stereo partly drawn)	i
CCOc1cc(C2C(C(=O)OC)=C(C)NC3=C2C(=O)c2ccccc23)cc(Br)c1OCC (stereo not drawn)	i
Cc1ccc(C)c(NC2=C(c3ccc(C(F)(F)F)cc3)C(=O)c3ccccc32)c1	i
Cn1cnc2cc(C(=O)N3CC(C(=O)O)C(c4ccccc4)C3)ccc21 (stereo not drawn)	i
CCS(=O)(=O)N1CCC(CNC(=O)c2cnc3ccccn3c2=O)CC1	i
CNC(=O)C1CC(n2cc(CNC(=O)c3ccc(F)c(C)c3)nn2)CN1 (stereo not drawn)	i
